The experiment is described as follows: modulators of CD8 T cell-vesicle binding, confirmation, cherry-picked primary hits, two concentrations (AID 2810).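 On percent response (vesicle binding): ratio of mean FL2 vesicle stain of CD8+ cells to that row's control.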 The settings on record: 2C CD8+ T cell-vesicle binding, flow cytometry; for double positive events: CD8+/vesicle+ events. Background: A flow cytometer gives signals particle by particle.
[1] abbreviates: at 15.4 µM, stronger effect = lower value.

Screen size: about 1,200 compounds; about 65 (5%) were called active.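 How the source made its calls: active means at either tested dose, response and 90th-percentile vesicle-stain brightness of CD8 cells under set limits and under 9% cells vesicle-bound; inactive means the rest.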 The full list was thinned out, with actives kept by preference.

In the case of `CCCNC(=O)c1nc2ncc(Br)cn2n1`, the double positive events (at 7.7 µM) is 15.3% and the double positive events under setting [1] is 1%. In addition, the percent response (vesicle binding) is 43% (active) under setting [1] and 231% (response, at 7.7 µM).

On to `CCSc1nnc(NC(=O)c2ccc(F)c(S(=O)(=O)N3CCOCC3)c2)s1`, for which the double positive events runs as follows: (at 7.7 µM) 23.7%; under setting [1], 34.2%. The percent response (vesicle binding) was 203% (inactive) under setting [1] and 209% (response, at 7.7 µM).

Regarding `CC(C)C(=O)N1CCC2(CC1)Oc1ccc(Cl)cc1C(=O)C21CC(c2cccnc2)=NO1` (stereo unspecified), the double positive events by setting is: (at 7.7 µM) 6.8%; under setting [1], 15%. Also, the percent response (vesicle binding) is 197% (inactive) under setting [1] and 109% (response, at 7.7 µM).

In turn, `O=C(Nc1nc2ccccc2[nH]1)c1ccccc1[N+](=O)[O-]` showed a double positive events (at 7.7 µM) of 21% and a double positive events under setting [1] of 27.8%. Besides, the percent response (vesicle binding) is, setting by setting: under setting [1], 316% (inactive); (response, at 7.7 µM) 383%.

Molecule `COc1ccc(-c2cc(CNS(=O)(=O)c3ccc(NC(C)=O)cc3)on2)cc1` came in with a double positive events (at 7.7 µM) of 23.7% and a double positive events under setting [1] of 2.2%. The percent response (vesicle binding) is, setting by setting: under setting [1], 18.8% (active); (response, at 7.7 µM) 277%.

In the case of `CN(C)S(=O)(=O)c1cccc(-n2sc3ccccc3c2=O)c1`, the double positive events stood at 4.4% (at 7.7 µM) and 2.1% under setting [1]. Further, the percent response (vesicle binding) was 52.8% (active) under setting [1] and 173% (response, at 7.7 µM).

Molecule `CCN1CCN(c2ccc(S(=O)(=O)N3CCCCC3)cc2NC(=O)c2cccc(C)c2[N+](=O)[O-])CC1` came in with a double positive events (at 7.7 µM) of 31.1% and a double positive events under setting [1] of 37.1%. The percent response (vesicle binding) under setting [1] is 238% (inactive) and the percent response (vesicle binding) (response, at 7.7 µM) came out at 406%.

With `O=C1c2cccc3c2[C@H](CCC3)CN1[C@@H]1CN2CCC1CC2`, the double positive events runs as follows: (at 7.7 µM) 19.9%; under setting [1], 28.1%. Also, the percent response (vesicle binding) runs as follows: under setting [1], 727% (inactive); (response, at 7.7 µM) 238%.

As for `CC1=C/C(=C(\c2ccc(O)c(C)c2)c2ccccc2S(=O)(=O)O)C=CC1=O`, the double positive events reads like this: (at 7.7 µM) 8.5%; under setting [1], 0.5%. Also, the percent response (vesicle binding) under setting [1] is 14.6% (active) and the percent response (vesicle binding) (response, at 7.7 µM) worked out at 142%.

`COc1cccc(C(=O)O[C@@H]2[C@H](Cc3ccccc3)NS(=O)(=O)[C@H]3C[C@@H]4C=C[C@]23O4)c1` returned a double positive events (at 7.7 µM) of 30% and a double positive events under setting [1] of 18.9%. Moreover, the percent response (vesicle binding) under setting [1] is 180% (inactive) and the percent response (vesicle binding) (response, at 7.7 µM) is 197%.

For `Cc1ccc(S(=O)(=O)N2CCN(CCOc3c(Cl)cccc3Cl)CC2)cc1C`, the double positive events reads like this: (at 7.7 µM) 28.4%; under setting [1], 18.9%. In addition, the percent response (vesicle binding) under setting [1] is 334% (inactive) and the percent response (vesicle binding) (response, at 7.7 µM) is 140%.

Take `C=CCNC(=O)c1c(Cl)nc(C)c([N+](=O)[O-])c1C`: the double positive events is, setting by setting: (at 7.7 µM) 28.7%; under setting [1], 11.5%. Besides, the percent response (vesicle binding) is, setting by setting: under setting [1], 144% (inactive); (response, at 7.7 µM) 122%.

As for `O=C(OCCOc1cccc(Cl)c1)c1ccc(F)c(S(=O)(=O)N2CCOCC2)c1`, the double positive events is, setting by setting: (at 7.7 µM) 24.5%; under setting [1], 0.7%. For the same molecule, the percent response (vesicle binding) runs as follows: under setting [1], 42.7% (active); (response, at 7.7 µM) 333%.

Regarding `COc1cccc(NC(=O)Nc2ccc3nc(C)c(C)nc3c2)c1`, the double positive events worked out at 9.8% (at 7.7 µM) and 8.7% under setting [1]. Besides, the percent response (vesicle binding) reads like this: under setting [1], 103% (inactive); (response, at 7.7 µM) 154%.

As to `CC(=O)Nc1ccc(S(=O)(=O)NC2CCSc3ccccc32)cc1` (stereo unspecified), the double positive events reads like this: (at 7.7 µM) 13.6%; under setting [1], 10.4%. The percent response (vesicle binding) reads like this: under setting [1], 146% (inactive); (response, at 7.7 µM) 238%.

Consider `CCN(Cc1ccccc1)C(=O)c1ccc(C)c(S(=O)(=O)N2CCCCC2)c1`, for which the double positive events is, setting by setting: (at 7.7 µM) 11.9%; under setting [1], 30.2%. Also, the percent response (vesicle binding) reads like this: under setting [1], 197% (inactive); (response, at 7.7 µM) 111%.

With `COc1ccc(CNC(=O)COC(=O)CCN2C(=O)C3CC=CCC3C2=O)cc1OC` (stereo unspecified), the double positive events was 41.8% (at 7.7 µM) and 29.1% under setting [1]. Also, the percent response (vesicle binding) by setting is: under setting [1], 307% (inactive); (response, at 7.7 µM) 239%.

`CCCOc1ccc(C2=CC(=O)C[C@H](c3ccc(OC)cc3)C2)cc1`: the double positive events reads like this: (at 7.7 µM) 11%; under setting [1], 10.3%. The percent response (vesicle binding) is 69.4% (inactive) under setting [1] and 126% (response, at 7.7 µM).

With `Cn1c(SCC(=O)Nc2ccc3cn[nH]c3c2)nnc1-c1cccs1`, the double positive events runs as follows: (at 7.7 µM) 12.5%; under setting [1], 17.2%. The percent response (vesicle binding) runs as follows: under setting [1], 146% (inactive); (response, at 7.7 µM) 160%.

As for `O=C(COC(=O)C1(c2cccc(F)c2)CCCC1)NCc1ccc2c(c1)OCO2`, the double positive events (at 7.7 µM) came to 15.2% and the double positive events under setting [1] turned out to be 3.1%. The percent response (vesicle binding) under setting [1] was 106% (inactive) and the percent response (vesicle binding) (response, at 7.7 µM) was 82.7%.

`Cc1ccc(C(=O)NCc2ccco2)o1`: the double positive events is 10.5% (at 7.7 µM) and 20.1% under setting [1]. In addition, the percent response (vesicle binding) runs as follows: under setting [1], 586% (inactive); (response, at 7.7 µM) 368%.

Turning to `Cc1ccc(S(=O)(=O)N2CCC(NC(=O)c3ccccc3)CC2)cc1`, the double positive events is, setting by setting: (at 7.7 µM) 28.6%; under setting [1], 28.6%. Besides, the percent response (vesicle binding) was 425% (inactive) under setting [1] and 558% (response, at 7.7 µM).

Regarding `CN(C(=O)COC(=O)c1cccc(NS(=O)(=O)c2ccc(F)c(F)c2)c1)C1CCS(=O)(=O)C1` (stereo unspecified), the double positive events by setting is: (at 7.7 µM) 21.6%; under setting [1], 29.3%. Further, the percent response (vesicle binding) is, setting by setting: under setting [1], 264% (inactive); (response, at 7.7 µM) 393%.

`Cc1c(C(=O)NCCSCc2c(F)cccc2Cl)cnn1-c1ccc(Cl)cc1` returned a double positive events (at 7.7 µM) of 19.9% and a double positive events under setting [1] of 1.6%. Besides, the percent response (vesicle binding) is, setting by setting: under setting [1], 26.4% (active); (response, at 7.7 µM) 229%.

The molecule `COc1ccc(C(=O)C(C)OC(=O)c2sc(C)nc2C)cc1` (stereo unspecified) showed a double positive events (at 7.7 µM) of 12.6% and a double positive events under setting [1] of 13.7%. For the same molecule, the percent response (vesicle binding) runs as follows: under setting [1], 349% (inactive); (response, at 7.7 µM) 113%.

In the case of `COc1ccc(Cc2nc(-c3ccccn3)no2)cc1`, the double positive events is, setting by setting: (at 7.7 µM) 34.9%; under setting [1], 19.8%. The percent response (vesicle binding) by setting is: under setting [1], 702% (inactive); (response, at 7.7 µM) 360%.

With `Cc1cccc(C(=O)OCC(=O)Nc2c(C)n(C)n(-c3ccccc3)c2=O)c1`, the double positive events runs as follows: (at 7.7 µM) 11%; under setting [1], 26.9%. The percent response (vesicle binding) reads like this: under setting [1], 392% (inactive); (response, at 7.7 µM) 320%.

Turning to `Cc1ccc(S(=O)(=O)c2c(N)n(NC(=O)c3ccccc3C)c3nc4ccccc4nc23)cc1`, the double positive events turned out to be 22.8% (at 7.7 µM) and 1.1% under setting [1]. The percent response (vesicle binding) by setting is: under setting [1], 26.2% (active); (response, at 7.7 µM) 248%.

`CCCCn1c(-c2ccccc2)nnc1-c1ccccc1`: the double positive events runs as follows: (at 7.7 µM) 37.8%; under setting [1], 9.3%. Besides, the percent response (vesicle binding) under setting [1] is 150% (inactive) and the percent response (vesicle binding) (response, at 7.7 µM) came to 219%.

As for `O=C(NCC1CCCCC1)c1cccc(S(=O)(=O)N2CCCC2)c1`, the double positive events came out at 8.6% (at 7.7 µM) and 8.5% under setting [1]. Besides, the percent response (vesicle binding) under setting [1] is 104% (inactive) and the percent response (vesicle binding) (response, at 7.7 µM) came to 305%.

Consider `CCn1c(SCC(=O)NCC2CCCO2)nnc1-c1c[nH]c2ccccc12` (stereo unspecified), for which the double positive events was found to be 14.2% (at 7.7 µM) and 13.6% under setting [1]. For the same molecule, the percent response (vesicle binding) under setting [1] was 286% (inactive) and the percent response (vesicle binding) (response, at 7.7 µM) was found to be 430%.

`S=c1sc2c(N3CCOCC3)ncnc2n1-c1ccccc1`: the double positive events is, setting by setting: (at 7.7 µM) 9.4%; under setting [1], 12.2%. The percent response (vesicle binding) runs as follows: under setting [1], 206% (inactive); (response, at 7.7 µM) 355%.

Take `CCCOc1ccc(N2C(=O)CC(N(O)c3ccccc3)C2=O)cc1` (stereo unspecified): the double positive events came to 17.3% (at 7.7 µM) and 14.6% under setting [1]. Besides, the percent response (vesicle binding) reads like this: under setting [1], 158% (inactive); (response, at 7.7 µM) 254%.

For `COc1ccc(CNC(=O)c2cccnc2SC)cc1OC`, the double positive events is, setting by setting: (at 7.7 µM) 9.3%; under setting [1], 2%. For the same molecule, the percent response (vesicle binding) is, setting by setting: under setting [1], 29.8% (active); (response, at 7.7 µM) 180%.

For the origin of these results see PubChem BioAssay AID2810 (NMMLSC, 2010).
